Reference: PubChem BioAssay AID1159580 (chemical genetic matrix, 2015)
Hit rate of the full screen: of about 5,500 compounds, about 2,000 (36%) were called active. Inconclusive results (about 18%) are left out. Rule as the data show it: active = normalized growth mostly below about 0.91 (no sharp cut-off); inconclusive = no clear call, values can overlap the other calls; inactive = mostly above about 0.92. This is one part of the list.

Test: chemical genetic growth profiling, strain panel (AID 1159580);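 also: tested at 20 µM; growth read once vehicle control cultures reached saturation at 30 °C; 1 = growth at the plate median or of vehicle wells; lower values mean less growth of the strain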
Settings: growth OD
[1] = S. cerevisiae deletion strains, locus YAL013W, strain DEP1, stronger effect = lower value
[2] = S. cerevisiae deletion strains, locus YBR229C, strain ROT2, stronger effect = lower value
[3] = S. cerevisiae deletion strains, locus YDL101C, strain DUN1, stronger effect = lower value
[4] = S. cerevisiae deletion strains, locus YDL134C, strain PPH21, stronger effect = lower value
[5] = S. cerevisiae deletion strains, locus YDR150W, strain NUM1, stronger effect = lower value
[6] = S. cerevisiae deletion strains, locus YEL061C, strain CIN8, stronger effect = lower value
[7] = S. cerevisiae deletion strains, locus YGR078C, strain PAC10, stronger effect = lower value
[8] = S. cerevisiae deletion strains, locus YHR030C, strain SLT2, stronger effect = lower value
[9] = S. cerevisiae deletion strains, locus YHR087W, strain rtc3, stronger effect = lower value
[10] = S. cerevisiae deletion strains, locus YJL187C, strain SWE1, stronger effect = lower value
[11] = S. cerevisiae deletion strains, locus YJR043C, strain POL32, stronger effect = lower value
[12] = S. cerevisiae deletion strains, locus YJR075W, strain HOC1, stronger effect = lower value
[13] = S. cerevisiae deletion strains, locus YLR039C, strain RIC1, stronger effect = lower value
[14] = S. cerevisiae deletion strains, locus YLR058C, strain SHM2 (second series), stronger effect = lower value
[15] = S. cerevisiae deletion strains, locus YLR085C, strain ARP6, stronger effect = lower value
[16] = S. cerevisiae deletion strains, locus YLR262C, strain YPT6, stronger effect = lower value
[17] = S. cerevisiae deletion strains, locus YML094W, strain GIM5, stronger effect = lower value
[18] = S. cerevisiae deletion strains, locus YMR219W, strain ESC1, stronger effect = lower value
[19] = S. cerevisiae deletion strains, locus YMR263W, strain SAP30, stronger effect = lower value
[20] = S. cerevisiae deletion strains, locus YNL153C, strain GIM3, stronger effect = lower value
[21] = S. cerevisiae deletion strains, locus YNL298W, strain CLA4 (second series), stronger effect = lower value
[22] = S. cerevisiae deletion strains, locus YNL322C, strain KRE1, stronger effect = lower value
[23] = S. cerevisiae deletion strains, locus YNR030W, strain Alg12, stronger effect = lower value
[24] = S. cerevisiae deletion strains, locus YOL006C, strain TOP1, stronger effect = lower value
[25] = S. cerevisiae deletion strains, locus YPL055C, strain LGE1, stronger effect = lower value
[26] = S. cerevisiae deletion strains, locus YPL241C, strain CIN2, stronger effect = lower value
[27] = S. cerevisiae deletion strains, locus YPR135W, strain CTF4, stronger effect = lower value
[28] = S. cerevisiae strains, strain wild type, stronger effect = lower value
[29] = S. cerevisiae deletion strains, locus YGR229C, strain SMI1, stronger effect = lower value
[30] = S. cerevisiae deletion strains, locus YKL190W, strain CNB1, stronger effect = lower value
[31] = S. cerevisiae deletion strains, locus YMR307W, strain GAS1, stronger effect = lower value
[32] = S. cerevisiae deletion strains, locus YNL128W, strain TEP1, stronger effect = lower value

Measured: normalized growth

CCOC(=O)c1sc(SC(C)C)c2c1CCCC2=O
active: [4] 0.82 | [6] 0.795 | [8] 0.53 | [10] 0.851 | [13] 0.785 | [15] 0.646 | [21] 0.835 | [23] 0.884 | [26] 0.801
inactive: [1] 0.979 | [2] 0.969 | [3] 0.973 | [5] 1.06 | [7] 0.982 | [9] 0.978 | [11] 1.02 | [12] 0.93 | [14] 0.974 | [16] 0.864 | [17] 0.911 | [18] 0.969 | [19] 1.03 | [20] 0.978 | [22] 0.97 | [24] 0.738 | [25] 1.04 | [27] 0.762 | [28] 0.951

CCOC(=O)c1sc(S(C)(=O)=O)c2c1CCCC2O (centres undefined)
inactive: [1] 1.02 | [2] 1 | [3] 0.995 | [4] 1.01 | [5] 0.95 | [6] 1.02 | [7] 1 | [29] 1 | [8] 1.03 | [9] 0.995 | [11] 0.98 | [12] 1.01 | [30] 1 | [13] 1.05 | [14] 1.01 | [15] 1.08 | [16] 1.04 | [17] 1.03 | [18] 1.01 | [19] 1.04 | [31] 1.08 | [20] 1 | [21] 1.03 | [22] 1.02 | [23] 1.03 | [25] 0.952 | [26] 1.02 | [27] 1.05 | [28] 1.01

Cn1[nH]c(=O)cc1C(=O)NN
inactive: [1] 1 | [2] 1.02 | [3] 1 | [4] 0.996 | [5] 1.01 | [6] 1.03 | [7] 1 | [8] 1.11 | [9] 1 | [10] 0.998 | [11] 1.01 | [12] 0.992 | [13] 0.998 | [14] 0.985 | [15] 0.978 | [16] 1.11 | [17] 0.99 | [18] 1 | [19] 0.991 | [31] 0.899 | [32] 0.981 | [20] 1.05 | [21] 1.03 | [22] 0.995 | [23] 1.01 | [25] 0.995 | [26] 0.992 | [27] 1.12 | [28] 0.986

COC(=O)C1OC(=O)C2OC23C1(C)CCC1C2(C)C(OC(C)=O)CC(OC(C)=O)C(C)(C)C2CC(=O)C13C (centres undefined)
inactive: [1] 1.02 | S. cerevisiae deletion strains, locus YBR021W, strain FUR4, stronger effect = lower value 0.914 | [2] 1 | S. cerevisiae deletion strains, locus YCL029C, strain bik1, stronger effect = lower value 0.987 | S. cerevisiae deletion strains, locus YDL035C, strain GPR1, stronger effect = lower value 1 | S. cerevisiae deletion strains, locus YDL074C, strain BRE1, stronger effect = lower value 1.03 | [3] 0.997 | [4] 0.998 | S. cerevisiae deletion strains, locus YDL185W, strain tfp1, stronger effect = lower value 0.962 | S. cerevisiae deletion strains, locus YDL192W, strain arf1, stronger effect = lower value 0.988 | S. cerevisiae deletion strains, locus YDR101C, strain arx1, stronger effect = lower value 0.999 | [5] 0.969 | S. cerevisiae deletion strains, locus YDR162C, strain NBP2, stronger effect = lower value 1.01 | S. cerevisiae deletion strains, locus YDR318W, strain mcm21, stronger effect = lower value 0.988 | S. cerevisiae deletion strains, locus YDR388W, stronger effect = lower value 1 | S. cerevisiae deletion strains, locus YDR502C, strain sam2, stronger effect = lower value 0.996 | [6] 1 | S. cerevisiae deletion strains, locus YER110C, stronger effect = lower value 0.985 | S. cerevisiae deletion strains, locus YER155C, strain BEM2, stronger effect = lower value 0.929 | S. cerevisiae deletion strains, locus YER167W, strain BCK2, stronger effect = lower value 0.984 | S. cerevisiae deletion strains, locus YGL078C, strain dbp3, stronger effect = lower value 0.979 | S. cerevisiae deletion strains, locus YGL086W, strain mad1, stronger effect = lower value 0.982 | S. cerevisiae deletion strains, locus YGL248W, strain PDE1, stronger effect = lower value 0.983 | [7] 1 | S. cerevisiae deletion strains, locus YGR135W, strain pre9, stronger effect = lower value 0.997 | [29] 1 | S. cerevisiae deletion strains, locus YGR252W, strain gcn5, stronger effect = lower value 1.01 | [8] 0.997 | S. cerevisiae deletion strains, locus YHR079C, strain IRE1 (second series), stronger effect = lower value 0.998 | S. cerevisiae deletion strains, locus YHR094C, strain hxt1, stronger effect = lower value 0.972 | S. cerevisiae deletion strains, locus YHR129C, strain ARP1, stronger effect = lower value 1 | S. cerevisiae deletion strains, locus YHR200W, strain rpn10, stronger effect = lower value 0.985 | S. cerevisiae deletion strains, locus YIL066C, strain RNR3, stronger effect = lower value 1 | S. cerevisiae deletion strains, locus YIL073C, strain SPO22, stronger effect = lower value 0.883 | S. cerevisiae deletion strains, locus YIL125W, strain kgd1, stronger effect = lower value 1 | S. cerevisiae deletion strains, locus YIR030C, strain dcg1, stronger effect = lower value 0.998 | S. cerevisiae deletion strains, locus YJL095W, strain BCK1, stronger effect = lower value 1.05 | S. cerevisiae deletion strains, locus YJL134W, strain LCB3, stronger effect = lower value 0.994 | S. cerevisiae deletion strains, locus YJL168C, strain set2, stronger effect = lower value 1 | S. cerevisiae deletion strains, locus YJL187C, strain SWE1 (second series), stronger effect = lower value 0.996 | [11] 0.984 | [12] 1.01 | S. cerevisiae deletion strains, locus YKL009W, strain mrt4, stronger effect = lower value 0.967 | S. cerevisiae deletion strains, locus YKL068W, stronger effect = lower value 0.983 | S. cerevisiae deletion strains, locus YKL085W, strain MDH1 (second series), stronger effect = lower value 0.984 | S. cerevisiae deletion strains, locus YKL085W, strain MDH1, stronger effect = lower value 0.984 | [30] 1 | S. cerevisiae deletion strains, locus YKR001C, strain vps1, stronger effect = lower value 0.983 | [13] 0.963 | S. cerevisiae deletion strains, locus YLR058C, strain SHM2, stronger effect = lower value 1 | S. cerevisiae deletion strains, locus YLR102C, strain apc9, stronger effect = lower value 0.996 | [16] 0.966 | S. cerevisiae deletion strains, locus YLR268W, strain sec22, stronger effect = lower value 0.996 | S. cerevisiae deletion strains, locus YLR330W, strain CHS5, stronger effect = lower value 0.995 | S. cerevisiae deletion strains, locus YLR342W, strain FKS1 (second series), stronger effect = lower value 0.985 | S. cerevisiae deletion strains, locus YLR371W, strain rom2, stronger effect = lower value 0.981 | S. cerevisiae deletion strains, locus YLR418C, strain cdc73, stronger effect = lower value 1.05 | S. cerevisiae deletion strains, locus YML016C, strain PPZ1, stronger effect = lower value 0.997 | S. cerevisiae deletion strains, locus YML032C, strain rad52, stronger effect = lower value 0.977 | S. cerevisiae deletion strains, locus YML124C, strain tub3, stronger effect = lower value 0.992 | S. cerevisiae deletion strains, locus YMR078C, strain ctf18, stronger effect = lower value 0.992 | S. cerevisiae deletion strains, locus YMR223W, strain ubp8, stronger effect = lower value 0.974 | [19] 0.994 | [31] 1 | S. cerevisiae deletion strains, locus YNL067W, strain RPL9B, stronger effect = lower value 0.994 | [32] 1.02 | [20] 1 | S. cerevisiae deletion strains, locus YNL233W, strain BNI4, stronger effect = lower value 1.01 | S. cerevisiae deletion strains, locus YNL250W, strain rad50, stronger effect = lower value 0.987 | S. cerevisiae deletion strains, locus YNL271C, strain bni1, stronger effect = lower value 0.995 | S. cerevisiae deletion strains, locus YNL298W, strain CLA4, stronger effect = lower value 0.985 | S. cerevisiae deletion strains, locus YNL307C, strain MCK1, stronger effect = lower value 0.988 | [22] 1.01 | S. cerevisiae deletion strains, locus YNR052C, strain pop2, stronger effect = lower value 0.986 | [24] 1.04 | S. cerevisiae deletion strains, locus YOL012C, strain htz1 0.841 | S. cerevisiae deletion strains, locus YOL147C, strain pex11, stronger effect = lower value 0.99 | S. cerevisiae deletion strains, locus YOR061W, strain CKA2, stronger effect = lower value 1 | S. cerevisiae deletion strains, locus YOR069W, strain VPS5, stronger effect = lower value 0.996 | S. cerevisiae deletion strains, locus YOR136W, strain idh2, stronger effect = lower value 0.985 | S. cerevisiae deletion strains, locus YOR144C, strain elg1, stronger effect = lower value 0.993 | S. cerevisiae deletion strains, locus YOR184W, strain ser1, stronger effect = lower value 0.966 | S. cerevisiae deletion strains, locus YOR316C, strain cot1, stronger effect = lower value 0.987 | [25] 1 | [26] 0.998 | S. cerevisiae deletion strains, locus YPR119W, strain clb2, stronger effect = lower value 0.996 | S. cerevisiae deletion strains, locus YPR141C, strain kar3, stronger effect = lower value 0.975 | S. cerevisiae deletion strains, locus YPR163C, strain tif3, stronger effect = lower value 0.991 | S. cerevisiae deletion strains, locus YPR167C, strain met16, stronger effect = lower value 0.995 | S. cerevisiae deletion strains, strain wtn01, stronger effect = lower value 0.997 | [28] 0.983

CCN(CC)C(=O)N[C@H]1C=C2c3cccc4[nH]cc(c34)C[C@H]2N(C)C1
inactive: [1] 1.01 | S. cerevisiae deletion strains, locus YAL040C, strain CLN3, stronger effect = lower value 0.999 | S. cerevisiae deletion strains, locus YCL061C, strain MRC1 (second series), stronger effect = lower value 1.01 | S. cerevisiae deletion strains, locus YDR363W, strain ESC2, stronger effect = lower value 1.03 | S. cerevisiae deletion strains, locus YER002W, strain NOP16, stronger effect = lower value 1.01 | [12] 1.02 | [31] 1.01 | S. cerevisiae deletion strains, locus YNL175C, strain NOP13, stronger effect = lower value 0.996 | S. cerevisiae deletion strains, locus YNL197C, strain WHI3, stronger effect = lower value 1.01 | S. cerevisiae deletion strains, locus YNL224C, strain SQS1, stronger effect = lower value 1.02 | [22] 1.01 | S. cerevisiae deletion strains, locus YOR083W, strain WHI5 (second series), stronger effect = lower value 0.999 | [25] 0.998 | [26] 1

CCOC(=O)C1=C(N)Oc2ccc(Br)cc2C1C(C#N)C(=O)OCC (centres undefined)
inactive: [1] 0.934 | [2] 0.938 | S. cerevisiae deletion strains, locus YCL061C, strain MRC1, stronger effect = lower value 0.916 | [5] 0.957 | [7] 0.938 | [29] 0.963 | [9] 0.979 | [10] 0.959 | [11] 0.983 | [14] 0.986 | [18] 0.979 | [19] 0.964 | [20] 0.982 | [22] 0.992 | [25] 0.98
active: [3] 0.884 | [6] 0.648 | [8] 0.293 | [12] 0.88 | [13] 0.386 | [15] 0.379 | [16] 0.46 | [17] 0.669 | [31] 0.667 | [21] 0.61 | [23] 0.528 | [26] 0.472 | [27] 0.424
